# Test results from PubChem BioAssay AID1159580 (chemical genetic matrix, 2015).
# Hit rate of the full screen: of about 5,500 compounds, about 2,000 (36%) were called active. Not shown: some 18% with an inconclusive outcome. This is one part of the list. Unmarked numbers belong to inactive results. Rule as the data show it: active = normalized growth mostly below about 0.91 (no sharp cut-off); inconclusive = no clear call, values can overlap the other calls; inactive = mostly above about 0.92.
# Assay: chemical genetic growth profiling, strain panel (AID 1159580);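 also: tested at 20 µM; growth read once vehicle control cultures reached saturation at 30 °C; 1 = growth at the plate median or of vehicle wells; lower values mean less growth of the strain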
# Settings: S. cerevisiae deletion strains, growth OD
# [1] = locus YAR019C, strain CDC15, stronger effect = lower value
# [2] = locus YBL105C, strain PKC1, stronger effect = lower value
# [3] = locus YBR135W, strain CKS1, stronger effect = lower value
# [4] = locus YBR136W, strain MEC1, stronger effect = lower value
# [5] = locus YBR160W, strain CDC28, stronger effect = lower value
# [6] = locus YDL017W, strain CDC7, stronger effect = lower value
# [7] = locus YDL028C, strain MPS1, stronger effect = lower value
# [8] = locus YDL101C, strain DUN1, stronger effect = lower value
# [9] = locus YDL108W, strain KIN28, stronger effect = lower value
# [10] = locus YDL132W, strain cdc53, stronger effect = lower value
# [11] = locus YDL214C, strain PRR2, stronger effect = lower value
# [12] = locus YDR052C, strain DBF4, stronger effect = lower value
# [13] = locus YDR054C, strain cdc34, stronger effect = lower value
# [14] = locus YDR226W, strain ADK1, stronger effect = lower value
# [15] = locus YDR477W, strain SNF1, stronger effect = lower value
# [16] = locus YER123W, strain YCK3, stronger effect = lower value
# [17] = locus YER133W, strain GLC7, stronger effect = lower value
# [18] = locus YFL009W, strain cdc4, stronger effect = lower value
# [19] = locus YFL029C, strain CAK1, stronger effect = lower value
# [20] = locus YFR003C, strain YPI1, stronger effect = lower value
# [21] = locus YFR019W, strain FAB1, stronger effect = lower value
# [22] = locus YFR028C, strain CDC14, stronger effect = lower value
# [23] = locus YGR040W, strain KSS1, stronger effect = lower value
# [24] = locus YGR052W, strain FMP48, stronger effect = lower value
# [25] = locus YGR092W, strain DBF2, stronger effect = lower value
# [26] = locus YHR030C, strain SLT2, stronger effect = lower value
# [27] = locus YHR079C, strain IRE1, stronger effect = lower value
# [28] = locus YHR082C, strain KSP1, stronger effect = lower value
# [29] = locus YHR205W, strain SCH9, stronger effect = lower value
# [30] = locus YIL147C, strain SLN1, stronger effect = lower value
# [31] = locus YJL095W, strain BCK1, stronger effect = lower value
# [32] = locus YJL128C, strain PBS2, stronger effect = lower value
# [33] = locus YJL157C, strain FAR1, stronger effect = lower value
# [34] = locus YJR016C, strain ILV3, stronger effect = lower value
# [35] = locus YJR066W, strain TOR1 (second series), stronger effect = lower value
# [36] = locus YJR066W, strain TOR1, stronger effect = lower value
# [37] = locus YKL048C, strain ELM1, stronger effect = lower value
# [38] = locus YKL067W, strain YNK1, stronger effect = lower value
# [39] = locus YKL101W, strain HSL1, stronger effect = lower value
# [40] = locus YKL193C, strain SDS22, stronger effect = lower value
# [41] = locus YKL203C, strain TOR2, stronger effect = lower value
# [42] = locus YLR113W, strain HOG1, stronger effect = lower value
# [43] = locus YLR133W, strain CKI1, stronger effect = lower value
# [44] = locus YLR403W, strain SFP1, stronger effect = lower value
# [45] = locus YML070W, strain DAK1, stronger effect = lower value
# [46] = locus YMR001C, strain CDC5, stronger effect = lower value
# [47] = locus YMR205C, strain PFK2 (second series), stronger effect = lower value
# [48] = locus YMR277W, strain FCP1, stronger effect = lower value
# [49] = locus YNL006W, strain LST8, stronger effect = lower value
# [50] = locus YNL020C, strain ARK1, stronger effect = lower value
# [51] = locus YNL161W, strain CBK1, stronger effect = lower value
# [52] = locus YNL183C, strain NPR1, stronger effect = lower value
# [53] = locus YNL207W, strain RIO2, stronger effect = lower value
# [54] = locus YNL222W, strain SSU72, stronger effect = lower value
# [55] = locus YNL307C, strain MCK1 (second series), stronger effect = lower value
# [56] = locus YOL078W, strain AVO1, stronger effect = lower value
# [57] = locus YOL136C, strain PFK27, stronger effect = lower value
# [58] = locus YOR119C, strain RIO1, stronger effect = lower value
# [59] = locus YOR231W, strain MKK1, stronger effect = lower value
# [60] = locus YOR329C, strain SCD5, stronger effect = lower value
# [61] = locus YPL031C, strain PHO85, stronger effect = lower value
# [62] = locus YPL153C, strain RAD53, stronger effect = lower value
# [63] = locus YPL204W, strain HRR25, stronger effect = lower value
# [64] = locus YPL209C, strain IPL1, stronger effect = lower value
# [65] = locus YPL256C, strain CLN2, stronger effect = lower value
# [66] = locus YPR025C, strain CCL1, stronger effect = lower value
# [67] = locus YPR106W, strain ISR1, stronger effect = lower value
# [68] = locus YPR111W, strain DBF20, stronger effect = lower value
# [69] = strain NNK1, stronger effect = lower value
# [70] = strain TSCII, stronger effect = lower value
# [71] = locus YOR061W, strain CKA2, stronger effect = lower value
smiles,measurement,setting,value
Cc1nnsc1C(=O)NNc1ccc(F)cc1F,normalized growth,[1],0.951
same,normalized growth,[2],0.951
same,normalized growth,[3],0.956
same,normalized growth,[4],0.961
same,normalized growth,[5],0.956
same,normalized growth,[6],0.949
same,normalized growth,[7],0.97
same,normalized growth,[8],0.956
same,normalized growth,[9],0.965
same,normalized growth,[10],0.955
same,normalized growth,[11],0.706
same,normalized growth,[12],0.954
same,normalized growth,[13],0.929
same,normalized growth,[14],0.953
same,normalized growth,[15],0.711
same,normalized growth,[16],0.459 (active)
same,normalized growth,[17],0.827
same,normalized growth,[18],0.965
same,normalized growth,[19],0.941
same,normalized growth,[20],0.968
same,normalized growth,[21],0.584 (active)
same,normalized growth,[22],0.952
same,normalized growth,[23],0.789
same,normalized growth,[24],0.646
same,normalized growth,[25],0.636
same,normalized growth,[26],0.831 (active)
same,normalized growth,[27],0.925
same,normalized growth,[28],0.85
same,normalized growth,[29],0.924
same,normalized growth,[30],0.967
same,normalized growth,[31],0.544
same,normalized growth,[32],0.938
same,normalized growth,[33],0.804
same,normalized growth,[34],0.962
same,normalized growth,[35],0.683
same,normalized growth,[36],0.791
same,normalized growth,[37],0.952
same,normalized growth,[38],0.819
same,normalized growth,[39],0.917
same,normalized growth,[40],0.96
same,normalized growth,[41],0.928
same,normalized growth,[42],0.683 (active)
same,normalized growth,[43],0.812
same,normalized growth,[44],0.883
same,normalized growth,[45],0.696
same,normalized growth,[46],0.949
same,normalized growth,[47],0.906
same,normalized growth,[48],0.959
same,normalized growth,[49],0.975
same,normalized growth,[50],0.92
same,normalized growth,[51],0.945
same,normalized growth,[52],0.837
same,normalized growth,[53],0.961
same,normalized growth,[54],0.954
same,normalized growth,[55],0.678
same,normalized growth,[56],0.955
same,normalized growth,[57],0.808
same,normalized growth,[58],0.911
same,normalized growth,[59],0.908
same,normalized growth,[60],0.958
same,normalized growth,[61],0.858
same,normalized growth,[62],0.832
same,normalized growth,[63],0.917
same,normalized growth,[64],0.943
same,normalized growth,[65],0.602 (active)
same,normalized growth,[66],0.957
same,normalized growth,[67],0.963
same,normalized growth,[68],0.966
same,normalized growth,[69],0.977
same,normalized growth,[70],0.947
Cc1cc(Cl)ccc1NNC(=O)c1ccno1,normalized growth,[1],0.974
same,normalized growth,[2],0.958
same,normalized growth,[3],0.981
same,normalized growth,[4],0.968
same,normalized growth,[5],0.966
same,normalized growth,[6],0.97
same,normalized growth,[7],0.979
same,normalized growth,[8],0.967
same,normalized growth,[9],0.97
same,normalized growth,[10],0.987
same,normalized growth,[11],0.933
same,normalized growth,[12],0.968
same,normalized growth,[13],0.961
same,normalized growth,[14],0.976
same,normalized growth,[15],0.944
same,normalized growth,[16],0.884
same,normalized growth,[17],0.938
same,normalized growth,[18],0.974
same,normalized growth,[19],0.96
same,normalized growth,[20],0.967
same,normalized growth,[21],0.925
same,normalized growth,[22],0.979
same,normalized growth,[23],0.917
same,normalized growth,[24],0.996
same,normalized growth,[25],0.912
same,normalized growth,[26],0.954
same,normalized growth,[27],1
same,normalized growth,[28],1
same,normalized growth,[29],0.902
same,normalized growth,[30],0.971
same,normalized growth,[31],0.931
same,normalized growth,[32],0.927
same,normalized growth,[33],0.919
same,normalized growth,[34],0.987
same,normalized growth,[35],0.87
same,normalized growth,[36],1.01
same,normalized growth,[37],0.912
same,normalized growth,[38],0.939
same,normalized growth,[39],0.903
same,normalized growth,[40],0.971
same,normalized growth,[41],0.978
same,normalized growth,[42],0.871
same,normalized growth,[43],0.908
same,normalized growth,[44],0.903
same,normalized growth,[45],0.903
same,normalized growth,[46],0.962
same,normalized growth,[47],0.938
same,normalized growth,[48],0.978
same,normalized growth,[49],0.975
same,normalized growth,[50],0.912
same,normalized growth,[51],0.972
same,normalized growth,[52],0.953
same,normalized growth,[53],0.966
same,normalized growth,[54],0.978
same,normalized growth,[55],0.907
same,normalized growth,[56],0.977
same,normalized growth,[57],0.889
same,normalized growth,[71],0.946
same,normalized growth,[58],0.977
same,normalized growth,[59],0.899
same,normalized growth,[60],0.963
same,normalized growth,[61],0.942
same,normalized growth,[62],0.916
same,normalized growth,[63],0.904
same,normalized growth,[64],0.958
same,normalized growth,[65],0.958
same,normalized growth,[66],0.975
same,normalized growth,[67],0.945
same,normalized growth,[68],0.957
same,normalized growth,[69],0.955
same,normalized growth,[70],0.972
O=C(NNc1ccccc1F)c1ccno1,normalized growth,[1],0.981
same,normalized growth,[2],0.97
same,normalized growth,[3],0.976
same,normalized growth,[4],0.98
same,normalized growth,[5],0.977
same,normalized growth,[6],0.987
same,normalized growth,[7],0.981
same,normalized growth,[8],0.979
same,normalized growth,[9],0.983
same,normalized growth,[10],0.973
same,normalized growth,[11],0.942
same,normalized growth,[12],0.979
same,normalized growth,[13],0.975
same,normalized growth,[14],0.983
same,normalized growth,[15],0.948
same,normalized growth,[16],0.869
same,normalized growth,[17],0.957
same,normalized growth,[18],0.986
same,normalized growth,[19],0.979
same,normalized growth,[20],0.982
same,normalized growth,[21],0.92
same,normalized growth,[22],0.982
same,normalized growth,[23],0.915
same,normalized growth,[24],1.01
same,normalized growth,[25],0.904
same,normalized growth,[26],0.959
same,normalized growth,[27],0.952
same,normalized growth,[28],0.998
same,normalized growth,[29],0.934
same,normalized growth,[30],0.983
same,normalized growth,[31],0.937
same,normalized growth,[32],0.972
same,normalized growth,[33],0.929
same,normalized growth,[34],0.979
same,normalized growth,[35],0.886
same,normalized growth,[36],1.01
same,normalized growth,[37],0.937
same,normalized growth,[38],0.943
same,normalized growth,[39],0.905
same,normalized growth,[40],0.978
same,normalized growth,[41],1.01
same,normalized growth,[42],0.863
same,normalized growth,[43],0.93
same,normalized growth,[44],0.934
same,normalized growth,[45],0.906
same,normalized growth,[46],0.979
same,normalized growth,[47],0.95
same,normalized growth,[48],0.986
same,normalized growth,[49],0.993
same,normalized growth,[50],0.929
same,normalized growth,[51],0.979
same,normalized growth,[52],0.937
same,normalized growth,[53],0.984
same,normalized growth,[54],0.976
same,normalized growth,[55],0.924
same,normalized growth,[56],0.98
same,normalized growth,[57],0.909
same,normalized growth,[71],0.884
same,normalized growth,[58],0.996
same,normalized growth,[59],0.888
same,normalized growth,[60],0.985
same,normalized growth,[61],0.964
same,normalized growth,[62],0.909
same,normalized growth,[63],0.937
same,normalized growth,[64],0.976
same,normalized growth,[65],0.914
same,normalized growth,[66],0.978
same,normalized growth,[67],0.968
same,normalized growth,[68],0.961
same,normalized growth,[69],0.983
same,normalized growth,[70],0.977
